Activity calls are given as the source filed them.
Legend:
[1] = test system: PRMT1 (protein arginine N-methyltransferase 1); assay: PRMT1 binders on small-molecule microarrays, primary screen, biochemical, small-molecule microarray, 635 nm fluorescence (AID 1088); conditions: small-molecule microarray binding, higher = more signal;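 also: binding of Prmt1 protein to compounds spotted on small-molecule microarray slides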
[2] = yeast growth modulation, basal conditions, primary screen, YJM789 clinical isolate, OD600, 24 h (AID 1089);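 also: growth of clinical yeast isolate S. cerevisiae YJM 789 seeded 1000 cells per well; test concentration not given here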; conditions: S. cerevisiae YJM789 growth, higher = more signal, called active from +8 up or from −8 down
[3] = fission yeast growth modulation, primary screen, strain 972, OD600, 24 h, no modulator (AID 1090);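 also: basal condition with compound alone and no growth modifier present; test concentration not given here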; conditions: S. pombe 972 growth, higher = more signal, called active from +8 up or from −8 down
[4] = S. cerevisiae growth modulation with rapamycin, primary screen, strain BY4716, OD600, 96 h (AID 1091); conditions: higher = more signal, called active from +8 up or from −8 down; also: test concentration not given here
[5] = molecular target: Torsin-1A-interacting protein 2 (Homo sapiens) (UniProt Q8NFQ8); assay: LULL1 binders on small-molecule microarray, primary screen, cell lysate, human LULL1 lysate, 635/667 nm fluorescence (AID 1092); conditions: hLULL1 lysate binding, 635 nm fluorescence, higher = more signal;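 also: probe is lysate of COS7 cells overexpressing human LULL1; score merges per-feature 667 nm fluorescence with signal-to-noise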
Chain of Torsin-1A-interacting protein 2 (Homo sapiens) (Q8NFQ8 whole entry, looked up): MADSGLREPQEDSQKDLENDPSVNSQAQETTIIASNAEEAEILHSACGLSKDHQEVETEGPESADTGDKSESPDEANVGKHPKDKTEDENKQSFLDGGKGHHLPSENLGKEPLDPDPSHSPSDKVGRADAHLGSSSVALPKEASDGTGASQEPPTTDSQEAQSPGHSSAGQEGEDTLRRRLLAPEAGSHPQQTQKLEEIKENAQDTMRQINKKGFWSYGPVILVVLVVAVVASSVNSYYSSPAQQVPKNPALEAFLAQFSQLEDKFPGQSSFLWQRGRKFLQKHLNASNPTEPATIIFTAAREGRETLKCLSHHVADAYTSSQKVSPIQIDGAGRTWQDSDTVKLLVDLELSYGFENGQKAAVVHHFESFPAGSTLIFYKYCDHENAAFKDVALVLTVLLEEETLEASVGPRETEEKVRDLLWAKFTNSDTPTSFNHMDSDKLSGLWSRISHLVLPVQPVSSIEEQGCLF

[6] = E. coli growth modulation, two-sided OD650, primary screen, E. coli filamentation project, strain DRC41, 24 h (AID 1093); conditions: OD650, 24 h, higher = more signal, called active from +8 up or from −8 down;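 also: MC1000 strain lacking acrAB efflux and sulA so SOS filamentation is blocked; test concentration not given here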
[7] = small-molecule microarray binders of probe aLefty2, primary screen, biochemical, biotinylated probe, 635/667 nm fluorescence (AID 1094); conditions: higher = more signal;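 also: score merges spot fluorescence near 667 nm with spot signal-to-noise ratio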
[8] = test system: Noggin (protein binding on small-molecule microarray); assay: Noggin binders on small-molecule microarray, primary screen, biochemical, 635/667 nm fluorescence (AID 1095); conditions: 635 nm fluorescence, higher = more signal;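 also: score merges 667 nm feature fluorescence with signal to noise over triplicate slides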
[9] = molecular target: Neurogenic locus notch homolog protein 3 (Homo sapiens) (UniProt Q9UM47); assay: NOTCH3 binders on small-molecule microarray, primary screen, biochemical, 635/667 nm fluorescence (AID 1096); conditions: NOTCH3 binding, 635 nm fluorescence, higher = more signal
Chain of Neurogenic locus notch homolog protein 3 (Homo sapiens) (Q9UM47 whole entry, looked up): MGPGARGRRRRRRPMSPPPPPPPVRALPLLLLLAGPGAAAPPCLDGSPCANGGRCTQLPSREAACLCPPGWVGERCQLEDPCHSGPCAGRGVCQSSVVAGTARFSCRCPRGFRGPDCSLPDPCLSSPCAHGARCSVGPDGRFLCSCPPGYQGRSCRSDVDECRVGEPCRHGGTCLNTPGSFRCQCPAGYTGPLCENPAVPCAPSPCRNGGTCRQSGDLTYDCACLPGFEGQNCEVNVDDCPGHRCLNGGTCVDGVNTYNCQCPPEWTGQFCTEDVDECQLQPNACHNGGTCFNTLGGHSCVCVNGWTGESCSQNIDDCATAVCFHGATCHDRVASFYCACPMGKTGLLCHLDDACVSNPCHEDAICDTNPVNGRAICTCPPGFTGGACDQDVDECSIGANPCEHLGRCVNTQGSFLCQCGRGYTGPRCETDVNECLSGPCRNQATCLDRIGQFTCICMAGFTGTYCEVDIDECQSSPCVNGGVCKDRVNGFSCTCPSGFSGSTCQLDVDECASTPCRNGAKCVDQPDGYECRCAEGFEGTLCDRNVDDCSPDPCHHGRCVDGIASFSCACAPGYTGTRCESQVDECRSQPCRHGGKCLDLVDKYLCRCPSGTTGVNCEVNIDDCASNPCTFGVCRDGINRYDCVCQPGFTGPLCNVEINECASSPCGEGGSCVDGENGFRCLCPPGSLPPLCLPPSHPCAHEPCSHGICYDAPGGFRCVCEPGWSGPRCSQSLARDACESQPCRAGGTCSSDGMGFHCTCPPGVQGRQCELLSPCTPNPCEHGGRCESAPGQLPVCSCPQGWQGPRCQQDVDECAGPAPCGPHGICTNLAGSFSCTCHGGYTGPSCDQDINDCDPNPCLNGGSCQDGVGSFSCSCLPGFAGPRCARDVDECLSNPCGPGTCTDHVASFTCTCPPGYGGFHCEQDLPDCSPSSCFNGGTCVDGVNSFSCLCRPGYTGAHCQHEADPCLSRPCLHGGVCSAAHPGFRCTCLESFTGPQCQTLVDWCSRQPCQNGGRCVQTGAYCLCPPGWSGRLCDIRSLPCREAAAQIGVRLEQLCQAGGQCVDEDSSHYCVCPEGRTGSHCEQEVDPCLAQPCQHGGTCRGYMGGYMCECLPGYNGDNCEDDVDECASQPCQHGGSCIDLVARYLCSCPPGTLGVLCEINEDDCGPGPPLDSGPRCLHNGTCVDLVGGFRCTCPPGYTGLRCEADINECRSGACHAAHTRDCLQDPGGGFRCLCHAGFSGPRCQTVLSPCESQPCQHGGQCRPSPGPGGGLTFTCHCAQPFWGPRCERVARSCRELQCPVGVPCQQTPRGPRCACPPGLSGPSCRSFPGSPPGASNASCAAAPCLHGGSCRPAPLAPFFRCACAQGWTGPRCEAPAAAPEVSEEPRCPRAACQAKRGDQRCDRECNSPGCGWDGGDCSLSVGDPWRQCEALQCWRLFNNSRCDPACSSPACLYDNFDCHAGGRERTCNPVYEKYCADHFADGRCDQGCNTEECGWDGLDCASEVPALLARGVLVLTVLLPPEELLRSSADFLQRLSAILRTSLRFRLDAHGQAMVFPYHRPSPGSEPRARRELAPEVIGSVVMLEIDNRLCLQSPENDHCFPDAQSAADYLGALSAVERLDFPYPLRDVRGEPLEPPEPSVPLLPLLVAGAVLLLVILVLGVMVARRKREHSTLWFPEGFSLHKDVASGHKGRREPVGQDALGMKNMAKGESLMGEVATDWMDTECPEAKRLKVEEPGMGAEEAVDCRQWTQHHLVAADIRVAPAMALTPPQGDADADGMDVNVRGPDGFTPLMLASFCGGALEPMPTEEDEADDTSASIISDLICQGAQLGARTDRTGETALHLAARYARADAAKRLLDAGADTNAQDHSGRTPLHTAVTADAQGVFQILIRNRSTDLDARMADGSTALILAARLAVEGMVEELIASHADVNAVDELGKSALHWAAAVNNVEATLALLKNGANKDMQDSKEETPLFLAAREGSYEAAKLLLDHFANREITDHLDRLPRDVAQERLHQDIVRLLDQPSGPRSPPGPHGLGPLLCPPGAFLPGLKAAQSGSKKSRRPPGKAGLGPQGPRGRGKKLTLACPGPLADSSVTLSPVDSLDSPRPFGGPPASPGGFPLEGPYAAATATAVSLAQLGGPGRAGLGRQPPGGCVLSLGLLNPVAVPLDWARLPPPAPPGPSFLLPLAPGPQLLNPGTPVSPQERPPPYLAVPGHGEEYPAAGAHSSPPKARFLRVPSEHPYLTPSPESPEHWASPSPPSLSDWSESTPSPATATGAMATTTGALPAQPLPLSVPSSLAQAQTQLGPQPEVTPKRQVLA

[10] = small-molecule microarray binders of probe aEGFR, primary screen, biochemical, biotinylated probe, 635/667 nm fluorescence (AID 1097); conditions: higher = more signal;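 also: probe is a biotinylated anti-EGFR antibody binding compounds printed on slides; score combines fluorescence near 667 nm and signal to noise of each spot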

Row | SMILES | composite z-score [1] | z-score [2] | z-score [3] | z-score [4] | composite z-score [5] | z-score [6] | composite z-score [7] | composite z-score [8] | composite z-score [9] | composite z-score [10]
1 | O=C1O[C@@H](c2ccccc2)[C@@H](c2ccccc2)N2[C@@H](c3ccc(OCCO)cc3)[C@]3(C(=O)Nc4ccccc43)[C@@H](C(=O)N3CCN(c4ncccn4)CC3)[C@H]12 | 1.53 | 1.94 (inactive) | 1.4 (inactive) | 4.77 (inactive) | 2.97 | 0.856 (inactive) | 1.04 | 0.952 | 1.1 | 0.0679
2 | O=C1[C@H]2[C@H]3[C@H](O)[C@H](O)CC(=NO[C@@H]4O[C@H](CO)[C@@H](O)[C@H](O)[C@H]4O)[C@H]3CC[C@H]2C(=O)N1Cc1ccccc1 | 1.46 | -0.509 (inactive) | -0.468 (inactive) | -0.987 (inactive) | 0.903 | -0.61 (inactive) | -0.0015 | 1.02 | 0.669 | -0.0565
3 | COc1ccc(O[C@H]2C=C[C@@H](c3ccccc3)O[C@@H]2COC(=O)CCC(C)=NOCC[C@@H]2C=C[C@H](OC(C)=O)[C@@H](COC(C)=O)O2)cc1 | 0.135 | -0.209 (inactive) | 0.951 (inactive) | 1.62 (inactive) | 1.69 | -0.211 (inactive) | 0.113 | 0.476 | 0.319 | -0.039
4 | CC(C)[C@@H](OCc1ccccc1)[C@H](C)C=NOC[C@@H](C)[C@H](OCc1ccccc1)C(C)C | 0.341 | 0.0268 (inactive) | 0.893 (inactive) | 0.338 (inactive) | -0.218 | 0.413 (inactive) | -0.0862 | 0.367 | 0.421 | -0.0234
5 | COCCOC(=O)N1C(=O)[C@@]2(c3ccccc31)[C@H](C(N)=O)[C@H]1C(=O)O[C@H](c3ccccc3)[C@H](c3ccccc3)N1[C@@H]2c1ccccc1OCCO | 1.53 | 0.438 (inactive) | -0.142 (inactive) | 3.11 (inactive) | 1.84 | 1.24 (inactive) | 0.16 | 1.32 | 1.12 | 0.261
6 | COc1cccc([C@H]2Oc3ccc(OC)cc3C(=NOC(C)CN3CCCc4nc(C)c(C)cc43)[C@@H]2O)c1 (stereo not given in full) | 1.32 | -0.906 (inactive) | -0.912 (inactive) | -1.19 (inactive) | 0.605 | 0.732 (inactive) | 0.027 | 0.0233 | 0.522 | 0.0506
7 | COc1ccc(O[C@H]2C=C[C@@H](c3ccccc3)O[C@@H]2CON=C[C@@H](C)[C@H](OCc2ccccc2)C(C)C)cc1 | -0.28 | 0.706 (inactive) | -0.564 (inactive) | 0.314 (inactive) | -1.14 | -0.349 (inactive) | -0.235 | -0.347 | -1.27 | -0.241
8 | CC[C@@H](c1ccccc1)n1c(=O)n2n(c1=O)[C@H]1[C@H](O)[C@@H]3O[C@@H]3C(=NOCC(C)C)[C@H]1CC2 | -0.179 | 1.3 (inactive) | -0.0534 (inactive) | 1.37 (inactive) | 0.543 | 0.409 (inactive) | -0.213 | 0.288 | 0.586 | -0.0967
9 | O=C1[C@H]2[C@H]3[C@H](O)[C@H](O)CC(=NOC[C@@H](O)COCc4ccco4)[C@@H]3CC[C@H]2C(=O)N1c1ccc(F)cc1F | 0.601 | -0.236 (inactive) | 0.0766 (inactive) | -1.25 (inactive) | -1.34 | 0.363 (inactive) | -0.223 | 1.01 | 0.0986 | -0.0828
10 | COc1ccc(OC[C@H]2Cc3c(-c4ccccc4)nc4c(c3CO2)CN(CCOc2ccccc2)CC4)cc1 | 1.53 | -0.721 (inactive) | -2.44 (inactive) | -0.42 (inactive) | 1.32 | 0.258 (inactive) | 0.0534 | 0.476 | 1.1 | 0.03
11 | CO[C@@H]1COC(=O)CC=C[C@@H](C)COC(=O)[C@H](COCc2ccccc2)NC(=O)CC=C[C@H]1C | 0.943 | 0.847 (inactive) | -0.584 (inactive) | 0.736 (inactive) | -0.914 | 0.154 (inactive) | -0.183 | 1.71 | -0.551 | -0.0899
12 | C[C@@H]1CCC2C(=O)N(Cc3ccccc3)C[C@@H](O)CN2[C@H]1c1ccc(Br)cc1 (stereo not given in full) | 1.39 | -1.91 (inactive) | -3.75 (inactive) | -0.26 (inactive) | 1.5 | 0.369 (inactive) | -0.23 | 0.542 | 0.158 | -0.115
13 | [N-]=[N+]=NCc1ccccc1[C@@H]1OC(c2ccc(OCCCO)cc2)=N[C@]1(Cc1ccccc1)C(=O)N1CCOCC1 | 1.53 | -0.655 (inactive) | -0.42 (inactive) | 0.303 (inactive) | 3.52 | 0.986 (inactive) | 0.422 | 0.671 | 1.11 | 0.256
14 | CCN(CC)c1ccc(N2CC=CC34O[C@@H]5/C=C\CCC(C)OC(=O)C5[C@H]3C(=O)N(CCCO)[C@@H]4C2=O)cc1 (stereo not given in full) | -1 | 0.664 (inactive) | -0.0895 (inactive) | 0.928 (inactive) | 0.964 | 0.0591 (inactive) | -0.143 | -0.686 | -0.397 | -0.27
15 | CC(=O)OC[C@H]1O[C@H](CCON=C(C)CCC(=O)OC[C@H]2O[C@H](C#Cc3ccccc3)C=C[C@@H]2Oc2ccc(C)cc2)C=C[C@@H]1OC(C)=O | 0.269 | -0.465 (inactive) | -0.0797 (inactive) | -0.579 (inactive) | 0.719 | 0.554 (inactive) | -0.181 | 0.465 | -0.0894 | 0.0567
16 | C=CC[C@]1(C(=O)NCc2ccccc2)N=C(c2ccc(OCCCO)cc2)O[C@H]1c1ccccc1 | 1.55 | 0.159 (inactive) | -0.46 (inactive) | 6.37 (inactive) | 3.28 | 0.568 (inactive) | -0.0238 | 0.119 | 0.778 | -0.137
17 | Cc1ccc(S[C@]2(C(=O)O)CC(=O)N(Cc3ccccc3)[C@@H]2c2ccc(CO)cc2I)cc1 | 0.135 | -0.866 (inactive) | -1.17 (inactive) | 1.29 (inactive) | 1.28 | -0.104 (inactive) | -0.103 | -0.404 | -0.683 | -0.261
18 | CC(CCN1CCc2nc(-c3ccccc3)c(-c3ccccc3)cc2C1)=NO[C@@H](C)c1cn([C@H](CO)Cc2ccccc2)nn1 | 0.747 | -2.46 (inactive) | -2.24 (inactive) | -4.45 (inactive) | 0.272 | -0.966 (inactive) | -0.037 | 0.549 | -0.474 | -0.0172
19 | COCCNC(=O)OCC1CCCC2(CC(OC(=O)NCCc3ccc(F)cc3)CC(CCC(=O)N[C@@H](C)C(=O)OC)O2)O1 (stereo not given in full) | 1.5 | 0.104 (inactive) | -0.0142 (inactive) | 0.647 (inactive) | 0.876 | 0.0947 (inactive) | -0.0845 | 0.403 | 1.08 | 0.433
20 | COCCOC(=O)N1C(=O)[C@@]2(c3cc(C#CCNC(N)=O)ccc31)[C@H](c1ccc(O)cc1)N1[C@H](c3ccccc3)[C@H](c3ccccc3)OC(=O)[C@H]1[C@@H]2C(=O)N1CCCCCCC1 | 1.55 | 1.2 (inactive) | 0.159 (inactive) | 1.27 (inactive) | 0.859 | 0.576 (inactive) | 0.354 | 1.28 | 1.08 | 0.0396
21 | C#CCCCON=C1C[C@@H](O)[C@@H](O)[C@@H]2[C@@H]3C(=O)N(c4cccc(Oc5ccccc5)c4)C(=O)[C@@H]3CC[C@@H]12 | 0.678 | 0.71 (inactive) | 0.329 (inactive) | -0.426 (inactive) | 2.51 | 0.303 (inactive) | -0.0961 | 0.376 | 1.1 | 0.0675
22 | C#CCCCON=C1C[C@@H](O)[C@@H](O)[C@@H]2[C@@H]3C(=O)N(Cc4ccccc4)C(=O)[C@@H]3CC[C@H]12 | 0.0491 | -0.609 (inactive) | -0.216 (inactive) | -1.49 (inactive) | -0.172 | -0.0603 (inactive) | -0.0294 | 0.407 | 0.297 | -0.102
23 | CCCCCN1CC=CC23O[C@@H]4C=CCOC(=O)[C@@H]4[C@H]2C(=O)N(CCCCCCO)[C@@H]3C1=O (stereo not given in full) | -0.0856 | -0.44 (inactive) | -0.183 (inactive) | -0.291 (inactive) | 0.865 | 0.0293 (inactive) | -0.0436 | -1.38 | -0.973 | -0.254
24 | CC(C)NC(=O)[C@@]1(C)c2ccccc2C(=O)N(Cc2cc(F)cc(C(F)(F)F)c2)[C@H]1c1ccc(CO)cc1 | 0.86 | -0.0639 (inactive) | 0.102 (inactive) | -0.623 (inactive) | 1.76 | 0.341 (inactive) | 0.119 | 0.371 | 0.364 | 0.034
25 | COC(=O)CC=C[C@H](C)[C@@H](OCc1ccccc1Br)C(C)C | 0.204 | -0.0851 (inactive) | -0.552 (inactive) | 0.393 (inactive) | -0.117 | -0.295 (inactive) | -0.228 | 0.168 | -0.0294 | -0.167
26 | CC(C)N1CC=CC23O[C@@H]4C=CCCOC(=O)C4[C@H]2C(=O)N(CCCCCCO)[C@@H]3C1=O (stereo not given in full) | 0.613 | 0.653 (inactive) | 0.159 (inactive) | 0.121 (inactive) | 1.94 | -0.0822 (inactive) | -0.233 | -0.984 | -0.0917 | -0.297
27 | C[C@@H](c1ccccc1)N1C(=O)[C@H]2[C@H]3[C@H](O)[C@H](O)CC(=NOC[C@@H](O)COCc4ccco4)[C@@H]3CC[C@H]2C1=O | -0.291 | 0.539 (inactive) | 0.37 (inactive) | 1.3 (inactive) | 0.304 | 0.181 (inactive) | -0.217 | -1.01 | -1.1 | -0.221
28 | CN(C)CCCNC(=O)[C@@H]1c2ccccc2C(=O)N(Cc2cc(F)cc(C(F)(F)F)c2)[C@H]1c1ccc(CO)cc1 | 1.56 | -0.414 (inactive) | -0.627 (inactive) | -0.917 (inactive) | 2.93 | -0.66 (inactive) | -0.166 | -0.0315 | -1.2 | -0.174
29 | O=C1O[C@@H](c2ccccc2)[C@@H](c2ccccc2)N2[C@@H](c3ccccc3OCCO)[C@]3(C(=O)Nc4ccc(C#CCCO)cc43)[C@@H](C(=O)O)[C@H]12 | 1.54 | 1.14 (inactive) | -0.82 (inactive) | -0.103 (inactive) | 2.47 | 0.481 (inactive) | -0.3 | 0.573 | 1.12 | -0.352
